# From PubChem BioAssay (NCI)
# This is part of a sample that, as a whole, favours compounds with a hit. Of some 83,000 tested, about 20% had one in any assay.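 Results are percent growth after 48 hours of single-concentration exposure. 100 means growth as in untreated cells, lower positive values show inhibition; negative values down to -100 show cell death.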 A number with no mark means an inactive call. Calls of active or inactive are those of the source. Rule for the calls: active = growth percent below 10; inactive = the rest.
# System: A498 renal
# Assay: NCI-60 one-dose screen, 48 h (100 = growth as untreated, 0 = no growth, -100 = all killed)
# Conditions: 10 µM unless noted
row,Compound,growth
1,COc1ccc(-n2cc(-c3ccc(Cl)c(Cl)c3)[nH]c2=O)cc1OC,79.3%
2,CN1CCN(S(=O)(=O)O[C@@H]2C(=O)N(c3cc4c5ccccc5ccc4c4ccccc34)[C@H]2c2ccc(F)cn2)CC1,80.4%
3,O=C(O)CCNC1CCCCC1,94.6%
4,C#C[C@@]1(O)[C@@H](CO)O[C@@H](n2cc(I)c3c(N)ncnc32)[C@@H]1O,-86.5% (active)
5,COC1=CC2C=C(C3N(c4ccccc4)NC(=O)[C@@H]4CCCN34)C(=O)NC2C=C1 (stereo partly drawn),95.9%
6,CCCCc1n(Cc2ccc3ccccc3n2)cc[n+]1Cc1ccc2ccccc2c1,7.02% (active)
7,CN1CCN(/C=C2\CC(C(=O)NCc3ccc(Cl)cc3Cl)NC2=O)CC1 (stereo not drawn),90.8%
8,O=C1NC(SCc2ccc(F)cc2)=N/C1=C/c1cccc(OCc2ccc(Cl)cc2)c1,-5.28% (active)
9,NS(=O)(=O)c1ccc(-n2ncc(NC(=O)Nc3ccc(S(=O)(=O)Nc4nccs4)cc3)c2-c2ccccc2)cc1,112%
10,N#CC(C#N)=C1NC(c2ccccc2)=C(c2ccccc2)C(c2ccccc2Cl)=C1C#N,113%
11,CCOc1ccccc1C(=O)/C=C/c1cc2ccccc2[nH]c1=O,-14.7% (active)
12,Cc1ccc2nc3nc4ccc[nH]c4cc3c2c1,124%
13,C=C1C(=O)O[C@H]2[C@H]1CC/C(C=Nc1c(N)cc(C(F)(F)F)cc1Br)=C\CC[C@@]1(C)O[C@@H]21,55.2%
14,NC(N)=NC(N)=Nc1cc2ccccc2c2ccccc12,26%
15,O=C(Nc1ccc(S(=O)(=O)NC2CCCCCC2)cc1)C(c1ccccc1)S(=O)(=O)c1ccc(F)cc1 (stereo not drawn),-33.2% (active)
16,O=c1[nH]c2ccccc2cc1-c1nc2ccncc2[nH]1,88.7%
17,Cc1cccc(C)c1NCc1nnc(-c2ccco2)o1,96.5%
18,Cc1ccc(-c2nc(C#N)c(S(=O)(=O)N(C)CCO)o2)cc1,114%
19,Nc1c(C(=O)Nc2ccccc2Cl)sc2nc3c(cc12)CN(Cc1ccccc1)CC3,85.4%

row,Compound,growth
1,C#Cc1ccccc1NC(=O)c1sc2nc3c(cc2c1N)CCCCCC3,68.5%
2,CCOCc1cc(C(C)(C)C)ccc1O,74.2%
3,C=C(C)[C@@H]1CC[C@]2(C(=O)OCCOCCOCC[P+](c3ccccc3)(c3ccccc3)c3ccccc3)CC[C@]3(C)[C@H](CC[C@@H]4[C@@]5(C)CC[C@H](OC(=O)C(Cl)Cl)C(C)(C)[C@@H]5CC[C@]43C)[C@@H]12,-28.3% (active)
4,CNCc1cccc2c1OCCOCCOCCN(CCN1CCOCC1)S(=O)(=O)c1ccc(cc1)-c1cnc(N)c(n1)C(=O)N2,44.4%
5,Cc1c(Cl)cccc1NC(=O)c1sc2nc3c(cc2c1N)CN(Cc1ccccc1)CC3,36.6%
6,C=C(C)[C@@H]1CC[C@]2(C(=O)NCCCO)CC[C@]3(C)[C@H](CC[C@@H]4[C@@]5(C)CCCNC(C)(C)[C@@H]5CC[C@]43C)[C@@H]12,95.8%
7,COc1cc(/C=N/Nc2nc(-c3ccc(F)cc3)c(C#N)c(N3CCOCC3)n2)ccc1O,87.8%
8,C=C(C)[C@@H]1CC[C@]2(C(=O)N=C=S)CC[C@]3(C)[C@H](CC[C@@H]4[C@@]5(C)CCC(=O)C(C)(C)[C@@H]5CC[C@]43C)[C@@H]12,25.3%
9,CC1CCCN(CCCCCOc2ccc3oc4ccc(Cl)cc4c(=O)c3c2)C1 (stereo not drawn),76.3%
10,O=C(Nc1cccc(-c2cccc(F)c2)c1)C1CCN(Cc2cccc3cccnc23)CC1,55.3%
11,CC(=O)Nc1ccc2c(c1)Cc1cc(F)ccc1-2,73.2%
12,COc1ccc2[nH]c(=O)c(/C=C/C(=O)/C=C/c3ccc(O)c(OC)c3)cc2c1,89.7%
13,CC1=C/C(=N\N=C2/C=C(C)CC(C)(C)C2)CC(C)(C)C1,94.4%
14,NC(=O)c1ccc(C2C3=C(CCCC3=O)OC3=C2C(=O)c2ccccc2C3=O)cc1 (stereo not drawn),131%
15,N#CC1(C#N)C2=C(CCCC2)NC(c2c(F)cccc2Cl)C1(C#N)C#N (stereo not drawn),51.3%
16,CCCCn1c(=O)c(/C=C/C(=O)/C=C/c2ccc(OC)cc2)cc2cc(Cl)ccc21,91.6%
17,CCOC(=O)c1ccc(Nc2ncnc3ccc(NC(=O)c4ccccc4)cc23)cc1,106%
18,NS(=O)(=O)c1ccc(-n2nc(-c3ccccc3)ccc2=O)cc1,102%
19,CC(=O)Nc1nc2c(c(N)c1C#N)C(c1cccc(Cl)c1)C1=C(CCCC1=O)N2c1sc2c(c1C#N)CCCC2 (stereo not drawn),62.4%
